The values below come from PubChem BioAssay (Tox21).

Results filed as inconclusive are left out. Unmarked numbers belong to inactive results. Active and inactive are the calls of the source. Unless noted, calls come from the whole dose curve; as a rule, active = well fitted curve in the direction sought with a large enough effect in the repeat runs; inconclusive = weak or mixed curves; inactive = no such curve, though single readings can be large; an effect the other way counts as inactive or inconclusive.

Assay [1] has as its system thyroid hormone receptor (rat, GH3 cells). In words: qHTS assay to identify small molecule agonists of the thyroid receptor (TR) signaling pathway (AID 743066; calls by dose curve; note: potency is the fitted concentration of half-maximal effect).
A short description of assay [2]: qHTS assay to identify small molecule antagonists of the estrogen receptor alpha (ER-alpha) signaling pathway - cell viability counter screen (AID 743074; calls by dose curve;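 note: HEK293 cells carrying ER-alpha-UAS-bla reporter stimulated with 17beta-estradiol; nearly all actives have a fitted effect of over 45% in size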; note: potency is the fitted concentration of half-maximal effect).
The nature of assay [3]: qHTS assay to identify small molecule antagonists of the estrogen receptor alpha (ER-alpha) signaling pathway using the BG1 cell line - cell viability counter screen (AID 743081).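 Note: compound given together with 17beta-estradiol as the ER stimulus; series mostly up to about 70 µM; nearly all actives have a fitted effect of over 45% in size.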
Assay [4] deals with Aromatase (Homo sapiens) (UniProt P11511). In words: qHTS assay to identify aromatase inhibitors (AID 743083). Note: series mostly up to about 70 µM; nearly all actives have a fitted effect of over 55% in size.
The target of assay [5] is Aryl hydrocarbon receptor (Homo sapiens) (UniProt P35869). In words: qHTS assay to identify small molecule that activate the aryl hydrocarbon receptor (AhR) signaling pathway (AID 743085).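 For activation: HG2L7.5c1 human HepG2 liver cells with stably integrated DRE-driven firefly reporter; series mostly up to about 70 µM.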 Note: nearly all actives have a fitted effect of over 15% in size. Note: potency is the fitted concentration of half-maximal effect. The essentials:
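Compounds were tested in HepG2 hepatocellular carcinoma cells harbouring a stably integrated luciferase gene under control of 20 DREs. Increased reporter signal after 24 h treatment at 37C was taken as AhR activation.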

Assay [6] can be described thus: qHTS assay to identify small molecule antagonists of the peroxisome proliferator-activated receptor gamma (PPARg) signaling pathway - cell viability counter screen (AID 743194). Note: nearly all actives have a fitted effect of over 55% in size. The essentials: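 Viability was measured as CellTiter-Glo luminescence in GeneBLAzer PPARg UAS-bla HEK293H cells. These cells had been exposed 17 h at 37 C to compounds together with rosiglitazone at 50 nM final, with the beta-lactamase readout taken in the same wells.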

A short description of assay [7]: qHTS assay for small molecule agonists of the antioxidant response element (ARE) signaling pathway (AID 743202; active = well fitted activation curve with a large enough effect in the signal ratio in the repeat runs, not every such curve was filed as active; the % refers to the signal ratio). The method, boiled down: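 Quantitative high-throughput format in HepG2 cells bearing an integrated ARE-beta-lactamase reporter. Compound exposure lasted 16 h at 37 C, and fluorescence was read 2 h after adding LiveBLAzer B/G substrate at room temperature.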

Assay [8] in a line: qHTS assay for small molecule agonists of the antioxidant response element (ARE) signaling pathway - cell viability counter screen (AID 743203; calls by dose curve; note: nearly all actives have a fitted effect of over 55% in size). The essentials: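 ARE-bla HepG2 cells were plated, rested 5 h at 37C/5% CO2, then exposed to compounds in DMSO for 16 h. Viability was read as CellTiter-Glo luminescence after 30 min at room temperature, in the same wells as the ARE screen.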

Assay [9] in a line: qHTS assay to identify small molecule agonists of the peroxisome proliferator-activated receptor delta (PPARd) signaling pathway - cell viability counter screen (AID 743211). Note: nearly all actives have a fitted effect of over 55% in size. The essentials: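 Counter screen for cytotoxicity run in parallel with the PPARd reporter screen. Beta-lactamase reporter HEK293H cells exposed to compounds 17 h; ATP-based CellTiter-Glo luminescence quantified viability.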

Assay [10] in a line: qHTS assay to identify aromatase inhibitors - cell viability counter screen (AID 743084).
Assay [11] in a line: qHTS assay to identify small molecule that activate the aryl hydrocarbon receptor (AhR) signaling pathway - cell viability counter screen (AID 743086).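 Note: HepG2 liver cells carrying the AhR DRE luciferase reporter; series mostly up to about 70 µM; nearly all actives have a fitted effect of over 45% in size.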 The essentials:
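Cytotoxicity counter screen: CellTiter-Fluor signal (30 min, 37 C) in 4000 HepG2 cells/well carrying the DRE-luciferase reporter, following 24 h compound exposure at 37 C.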

Assay [12] addresses Peroxisome proliferator-activated receptor gamma (Homo sapiens) (UniProt P37231). In words: qHTS assay to identify small molecule agonists of the peroxisome proliferator-activated receptor gamma (PPARg) signaling pathway (AID 743094; active = well fitted activation curve with a large enough effect in the signal ratio in the repeat runs, not every such curve was filed as active; the % refers to the signal ratio). The essentials: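 GeneBLAzer PPARg UAS-bla HEK293H cells were plated, rested 5 h, then exposed to compounds for 17 h at 37C. Beta-lactamase activity was read by LiveBLAzer B/G FRET substrate fluorescence after 1 h at room temperature.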

The nature of assay [13]: qHTS assay for small molecule activators of the heat shock response signaling pathway - cell viability counter screen (AID 743209). Note: nearly all actives have a fitted effect of over 50% in size. The essentials: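 HSE-bla HeLa cells plated overnight, then exposed to Tox21 compounds (23 nL in DMSO) for 5 h at 37 C. After the bla reporter read, CellTiter-Glo was added in the same wells and luminescence read after 30 min at room temperature.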

Assay [14] can be described thus: qHTS assay for small molecule activators of the heat shock response signaling pathway (AID 743210; active = well fitted activation curve with a large enough effect in the signal ratio in the repeat runs, with a control signal flat, not every such curve was filed as active; the % refers to the signal ratio;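 note: HeLa cells with beta-lactamase reporter driven by heat shock elements; series mostly up to about 63 µM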). The essentials:
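HeLa HSE-bla cells, overnight plating; cpd in DMSO 5 h, 37 C; LiveBLAzer B/G FRET substrate 2.5 h RT; fluorescence intensity read.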

Assay [15] in a line: qHTS assay to identify small molecule antagonists of the thyroid receptor (TR) signaling pathway (AID 743065). The method, boiled down:
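Antagonism measured as loss of luciferase signal in GH3 cells stably carrying a TRE-luciferase reporter, co-treated with compound and T3 (1 nM final) for 23.5 h at 37 C. Viability was read in the same well by CellTiter-Fluor.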

In assay [16] the target is Estrogen receptor (Homo sapiens) (UniProt P03372). In words: qHTS assay to identify small molecule agonists of the estrogen receptor alpha (ER-alpha) signaling pathway using the BG1 cell line (AID 743079). Note: nearly all actives have a fitted effect of over 20% in size. Note: potency is the fitted concentration of half-maximal effect.
Assay [17] is described as follows: qHTS assay to identify small molecule antagonists of the estrogen receptor alpha (ER-alpha) signaling pathway using the BG1 cell line (AID 743080; calls by dose curve;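 note: BG1 cells stimulated with 17beta-estradiol alongside compound; series mostly up to about 70 µM; nearly all actives have a fitted effect of over 25% in size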). The method, boiled down:
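Luminescence from a 4×ERE-luciferase reporter in BG1-Luc-4E2 cells served as read-out. Cells, pre-cultured 5 days in stripped-serum phenol-red-free medium, were exposed to compound with 17beta-estradiol co-stimulation for 21.5 h at 37 C.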

Assay [18] addresses Peroxisome proliferator-activated receptor gamma (Homo sapiens) (UniProt P37231). In words: qHTS assay to identify small molecule antagonists of the peroxisome proliferator-activated receptor gamma (PPARg) signaling pathway (AID 743191; calls by dose curve; note: series mostly up to about 63 µM; nearly all actives have a fitted effect of over 30% in size). The method, boiled down:
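Beta-lactamase reporter under UAS control in HEK293H PPARg-bla cells; compound treatment 17 h at 37C. Read-out: fluorescence intensity after 1 h room-temperature incubation with LiveBLAzer B/G FRET substrate.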

The target of assay [19] is Estrogen receptor (Homo sapiens) (UniProt P03372). In words: qHTS assay to identify small molecule antagonists of the estrogen receptor alpha (ER-alpha) signaling pathway (AID 743069; active = well fitted curve in the direction sought with a large enough effect in the signal ratio in the repeat runs, not every such curve was filed as active; the % refers to the signal ratio). The method, boiled down: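 ER-alpha-UAS-bla GripTite HEK293 line; 2% charcoal-stripped FBS overnight; plated, 4 hr 37C/5% CO2; cpd in DMSO + 17beta-estradiol, 18 hr 37C; LiveBLAzer B/G FRET substrate 2 hr RT; fluorescence intensity.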

The target is the same in assay [20]. In words: qHTS assay to identify small molecule agonists of the estrogen receptor alpha (ER-alpha) signaling pathway (AID 743075; calls by dose curve;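 note: HEK293 GripTite cells with ER-alpha and UAS-driven beta-lactamase reporter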).

Chain of Peroxisome proliferator-activated receptor gamma (Homo sapiens) (P37231 whole entry, looked up): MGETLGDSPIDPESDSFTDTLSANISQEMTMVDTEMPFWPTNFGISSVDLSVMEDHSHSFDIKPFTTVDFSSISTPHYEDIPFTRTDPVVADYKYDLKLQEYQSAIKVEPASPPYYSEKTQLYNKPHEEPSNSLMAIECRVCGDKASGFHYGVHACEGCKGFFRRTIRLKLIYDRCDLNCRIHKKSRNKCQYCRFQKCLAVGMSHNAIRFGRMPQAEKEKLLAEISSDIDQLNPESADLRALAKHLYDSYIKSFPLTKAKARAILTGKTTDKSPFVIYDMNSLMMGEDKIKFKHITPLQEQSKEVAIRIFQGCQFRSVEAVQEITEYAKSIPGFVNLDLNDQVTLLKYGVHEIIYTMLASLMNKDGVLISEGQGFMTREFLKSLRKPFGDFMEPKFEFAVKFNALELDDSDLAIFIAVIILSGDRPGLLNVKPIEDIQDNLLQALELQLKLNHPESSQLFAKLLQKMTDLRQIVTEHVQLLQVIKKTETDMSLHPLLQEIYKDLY
Chain of Estrogen receptor (Homo sapiens) (P03372 whole entry, looked up): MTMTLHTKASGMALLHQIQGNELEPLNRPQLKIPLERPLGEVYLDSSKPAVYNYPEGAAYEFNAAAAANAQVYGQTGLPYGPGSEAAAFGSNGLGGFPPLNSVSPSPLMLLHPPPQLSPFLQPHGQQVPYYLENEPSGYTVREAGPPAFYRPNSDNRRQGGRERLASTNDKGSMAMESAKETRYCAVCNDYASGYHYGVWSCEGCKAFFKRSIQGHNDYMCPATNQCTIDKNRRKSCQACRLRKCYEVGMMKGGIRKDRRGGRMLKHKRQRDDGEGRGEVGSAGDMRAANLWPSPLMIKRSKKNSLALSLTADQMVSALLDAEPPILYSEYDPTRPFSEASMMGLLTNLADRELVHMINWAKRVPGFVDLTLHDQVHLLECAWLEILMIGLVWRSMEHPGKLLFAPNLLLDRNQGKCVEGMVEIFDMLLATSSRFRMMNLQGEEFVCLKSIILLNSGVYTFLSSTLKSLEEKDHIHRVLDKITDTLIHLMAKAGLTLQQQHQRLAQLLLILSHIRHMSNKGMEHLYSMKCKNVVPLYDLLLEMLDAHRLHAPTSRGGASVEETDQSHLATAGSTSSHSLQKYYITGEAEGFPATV
Chain of Aryl hydrocarbon receptor (Homo sapiens) (P35869 whole entry, looked up): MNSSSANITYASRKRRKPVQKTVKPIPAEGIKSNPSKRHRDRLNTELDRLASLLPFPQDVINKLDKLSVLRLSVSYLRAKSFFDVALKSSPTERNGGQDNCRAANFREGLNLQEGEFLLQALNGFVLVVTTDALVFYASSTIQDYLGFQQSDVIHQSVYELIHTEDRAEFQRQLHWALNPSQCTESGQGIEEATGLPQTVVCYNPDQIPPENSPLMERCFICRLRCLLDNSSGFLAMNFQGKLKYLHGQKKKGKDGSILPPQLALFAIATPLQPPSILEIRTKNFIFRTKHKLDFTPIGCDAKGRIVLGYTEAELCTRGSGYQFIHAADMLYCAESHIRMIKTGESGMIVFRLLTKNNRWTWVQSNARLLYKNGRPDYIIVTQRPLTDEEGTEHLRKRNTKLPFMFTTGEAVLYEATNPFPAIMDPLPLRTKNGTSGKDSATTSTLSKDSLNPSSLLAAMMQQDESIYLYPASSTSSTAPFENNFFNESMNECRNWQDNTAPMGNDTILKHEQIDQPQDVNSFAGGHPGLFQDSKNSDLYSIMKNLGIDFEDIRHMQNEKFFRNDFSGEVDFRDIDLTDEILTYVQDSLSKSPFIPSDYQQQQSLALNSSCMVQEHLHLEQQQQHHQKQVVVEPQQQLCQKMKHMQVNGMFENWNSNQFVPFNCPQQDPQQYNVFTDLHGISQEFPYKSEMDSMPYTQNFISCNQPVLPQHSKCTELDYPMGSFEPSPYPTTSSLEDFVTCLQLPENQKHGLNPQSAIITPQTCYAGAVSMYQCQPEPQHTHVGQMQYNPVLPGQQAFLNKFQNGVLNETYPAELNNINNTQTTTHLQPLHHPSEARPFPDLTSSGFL
Chain of Aromatase (Homo sapiens) (P11511 whole entry, looked up): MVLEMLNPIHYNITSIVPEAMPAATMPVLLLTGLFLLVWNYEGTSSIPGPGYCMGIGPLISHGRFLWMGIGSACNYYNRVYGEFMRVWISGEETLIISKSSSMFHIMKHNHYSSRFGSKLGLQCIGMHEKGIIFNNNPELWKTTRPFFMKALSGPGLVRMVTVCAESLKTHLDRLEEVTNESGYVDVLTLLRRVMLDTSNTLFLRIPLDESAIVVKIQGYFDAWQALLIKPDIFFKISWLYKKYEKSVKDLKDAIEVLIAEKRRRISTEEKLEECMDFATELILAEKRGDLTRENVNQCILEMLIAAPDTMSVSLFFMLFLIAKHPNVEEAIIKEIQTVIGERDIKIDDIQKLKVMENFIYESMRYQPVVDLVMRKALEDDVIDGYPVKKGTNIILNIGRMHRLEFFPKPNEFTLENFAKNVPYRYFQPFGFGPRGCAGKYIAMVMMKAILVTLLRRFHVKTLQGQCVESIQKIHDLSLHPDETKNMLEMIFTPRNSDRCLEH

For `O=C1CC2(CCCC2)CC(=O)N1CCNCC1COc2ccccc2O1` (stereo unspecified), the Potency entry in assay [1], in assay [4], in assay [5] and in assay [7] was “inactive” throughout. For the same molecule, the Potency in [2] is 21.3 µM (active). The molecule was called inactive in assay [3], in assay [6], in assay [8] and in assay [9].
For `CCO/C=C1\N=C(c2ccccc2)OC1=O`, the Potency entry in assay [1], in assay [2], in [4], in assay [5], in [7] and in assay [13] was “inactive” each time. In addition, the call in assay [3], in [10], in assay [11], in assay [12], in assay [6] and in assay [8] was inactive. The molecule was called inactive in [14] and in [9].
`COC(=O)c1c(C)cc(O)c(C)c1O`: the Potency result in assay [15], in assay [2], in [17], in assay [4], in [5] and in assay [7] was “inactive” in each case. In addition, the Potency result in assay [13] is “inactive”. In addition, the Potency in [16] is 68.6 µM (active). The result in assay [3], in [10], in [11], in assay [12], in assay [18] and in assay [6] was inactive. The molecule was called inactive in assay [8], in [14] and in assay [9].
`O=CN1CCCCC1`: the result in assay [19], in [3], in [10], in assay [12], in assay [18] and in assay [6] was inactive. Further, the molecule was called inactive in assay [8], in assay [14] and in assay [9]. Also, the Potency result in assay [2], in assay [20], in assay [16], in [17], in assay [4] and in [5] was “inactive” throughout. Also, the Potency result in [7] and in assay [13] was “inactive” in each case.
Turning to `COc1cc(NS(=O)(=O)c2ccc(N)cc2)ncn1`, the Potency entry in assay [15], in [1], in assay [2], in [4], in assay [5] and in assay [7] was “inactive” throughout. Moreover, the Potency result in [13] is “inactive”. For the same molecule, the result in [3], in [10], in [12], in assay [8] and in [14] was inactive.
`CCCOc1ccc(C(=O)OCCN(CC)CC)cc1N`: the Potency result in assay [1], in assay [2] and in [4] was “inactive” throughout. The call in assay [10], in assay [11], in assay [12], in assay [18], in assay [6] and in [8] was inactive. The molecule was classed as inactive in [14] and in assay [9]. The Potency in assay [5] is 1.33 µM (active).
In the case of `CC(C)(O)CCCC1=CCC(C=O)CC1` (stereo unspecified), the Potency result in assay [1], in assay [2], in assay [20], in assay [4], in assay [5] and in assay [13] was “inactive” in each case. The result in assay [19], in [3], in assay [10], in assay [12], in [6] and in assay [8] was inactive. The molecule was called inactive in [14] and in [9]. The Potency in assay [16] was 58.1 µM (active).
Turning to `CC1(C)C(=O)C(C)(C)C1=O`, the Potency result in assay [15], in assay [1], in assay [2], in assay [4], in assay [5] and in assay [7] was “inactive” in each case. For the same molecule, the Potency entry in assay [13] is “inactive”. In addition, the outcome in [3], in [10], in [8], in assay [14] and in [9] was inactive.
`CCCC(C)C(O)CC` (stereo unspecified): the Potency result in assay [15], in assay [1], in assay [2], in assay [4], in assay [5] and in assay [7] was “inactive” each time. Moreover, the molecule was classed as inactive in [3], in assay [10], in assay [12], in [6], in assay [8] and in assay [9].
Turning to `Cc1cc(N)no1`, the Potency result in assay [15], in assay [1], in assay [2] and in assay [13] was “inactive” each time. Also, the molecule was called inactive in [3], in assay [11], in assay [6], in [8], in assay [14] and in assay [9].
With `CC(C)c1cc(C(C)C)cc(C(C)C)c1`, the molecule was classed as inactive in assay [19], in assay [3], in assay [10], in assay [11], in assay [12] and in assay [6]. The molecule was called inactive in assay [8], in [14] and in [9]. The Potency result in [2], in assay [20], in [16], in assay [17], in assay [4] and in assay [5] was “inactive” in each case. Moreover, the Potency entry in [7] and in assay [13] was “inactive” throughout.
Consider `CCCCCCCCS(=O)(=O)O`, for which the Potency entry in assay [15], in assay [1], in assay [2], in assay [4], in [5] and in assay [7] was “inactive” in each case. For the same molecule, the Potency entry in [13] is “inactive”. The result in [3], in assay [10], in [6], in assay [8] and in assay [14] was inactive.
Consider `Cc1ccc2ccccc2n1`, for which the Potency entry in [15], in assay [1], in assay [2], in assay [4], in [5] and in [7] was “inactive” in each case. Moreover, the Potency result in assay [13] was “inactive”. Also, the molecule was called inactive in [3], in assay [10], in [18], in assay [6], in assay [8] and in [9].
With `C=CC(=O)OCCOCCOCC`, the Potency result in assay [15], in [1], in assay [2], in assay [4] and in [5] was “inactive” each time. In addition, the molecule was called inactive in [3], in assay [12], in [18], in assay [6], in assay [8] and in assay [9].
As for `O=Cc1ccccc1S(=O)(=O)O`, the Potency result in assay [15], in [2], in assay [4], in assay [5], in assay [7] and in assay [13] was “inactive” throughout. Further, the Potency in assay [1] was 68.5 µM (active). Further, the result in [10], in assay [11], in assay [12], in assay [6], in assay [8] and in assay [14] was inactive.
